Assay results published in ChEMBL document CHEMBL4513216, “Probing the Open Global Health Chemical Diversity Library for Multistage-Active Starting Points for Next-Generation Antimalarials” (ACS Infect Dis, 2020).
Hit rate of the full screen: of about 69,000 compounds, about 8,600 (12%) showed an effect of 50% or more. The entries come from a sample that favours strong results as a whole.

Each compound was assayed on Plasmodium berghei (assay: Screen against P. berghei liver stage (PbLuc), transformed with Luciferase, at 10uM). Conditions: tested at 10 uM.
Type: functional, HepG2

Compound	INHIBITION [%]
Cc1cccc(COC[C@]23COC[C@H]2CN(C(=O)c2ccsc2)C3)n1	-29.9
CCOc1cc(CNCc2cnc(C)cn2)c(Cl)cc1OC(C)C	63.5
COc1cc(C(=O)N(Cc2cccs2)C2CC2)cc2c1OCCO2	47.4
CC(C)N1CCN(C(=O)Nc2cnc3c(cnn3C(C)C)c2)CC1	27.6
O=C(c1cccc(CNS(=O)(=O)c2ccc(F)cc2)c1)N1CCCC1	15.6
Fc1ccc(CN2C[C@@H]3OCCN(CCN4CCCC4)[C@@H]3C2)cc1	11.3
CCOCC1CC2(CCN(C(=O)c3ncccn3)CC2)CO1 (stereo unspecified)	33.4
CCc1nnc(CN2CCC(N3CCN(CC)C3=O)CC2)o1	-27.8
c1cncc(-c2ncnc3c2CCN(Cc2cccs2)CC3)c1	-49.8
Fc1ccc(-c2nnc(CN3CCCC3Cn3cccn3)o2)cc1 (stereo unspecified)	11.6
CNC(=O)C1CCN(C(=O)c2coc(COc3ccc(OC)cc3)n2)C1 (stereo unspecified)	-66.3
CC(C)c1nccc(CN2CCC(c3nc4ccccc4n3C)CC2)n1	52.6
O=C(Nc1nc2c(s1)CCC2)c1cccnc1N1CCOCC1	34
CCCC1c2cccn2CCN1C(=O)Cn1cnc2sc(C)cc2c1=O (stereo unspecified)	11.35
Cc1ccoc1C(=O)N1C[C@@H]2[C@@H](C1)OCC(=O)N2Cc1cccnc1	0
CN1CCc2cc(C(=O)N(C)C)c(NCC3CC3)nc2CC1	2.59
CCN1CC[C@@]2(C(=O)N3CCOCC3)CCN(C(=O)C(C)C)CC[C@@H]12	14.9
Cc1ccc(NC2CCN(C(=O)C(C(C)C)n3cncn3)CC2)nn1 (stereo unspecified)	31.2
CSc1[nH]nc(NC(=O)c2ccncc2)c1C#N	48.8
O=C(c1cnccn1)N1C[C@H]2CC[C@@H](C1)N(S(=O)(=O)c1cccnc1)C2	-6.34
Cn1cc(N2CCC3(CCCN(Cc4ccc(F)cc4)C3)C2=O)cn1 (stereo unspecified)	67.2
O=C(O)CCc1cc2n(n1)CCCN(C(=O)c1ccc(Cl)s1)C2	51.5

Compound	INHIBITION [%]
CC(NC(=O)CNc1cc2c(cc1Cl)OCCO2)c1ccco1 (stereo unspecified)	-10.3
COc1ccc(Oc2cccnc2)cc1CN1CCCC1	49.4
COCCN1C[C@@H]2CN(c3cnccn3)C[C@@H]2C1=O	14
Cc1cccc(NC(=O)NCC2(N3CCOCC3)CCSC2)c1 (stereo unspecified)	34.5
CSc1ccc(C(=O)N2CCOCC2c2c(C)n[nH]c2C)o1 (stereo unspecified)	57.45
CNC(=O)c1ccc(CNC(=O)NCCN(C)C2CCCC2)cc1	-2.53
OCCc1ccccc1-n1ccnc1-c1cn(C2CCNCC2)nn1	51.2
c1ccc(-c2cnc(CN(Cc3cccnc3)CC3CCCO3)o2)cc1 (stereo unspecified)	-5.26
O=C(CCc1ccsc1)NC1CCN(c2cccc(F)c2)CC1	59.3
CCCc1nc(N2CC[C@@H](c3ccc4ccccc4c3)[C@H](O)C2)no1	36.7
COCCN(Cc1cnn(C)c1)CC1CCOC1 (stereo unspecified)	19.8
CCOc1c(Br)cc(CNC(C)c2nnc3n2CCC3)cc1OC (stereo unspecified)	50.8
Cn1cc(Cl)cc1C(=O)N1CCCN(Cc2nccn2C)CC1	0.16
COc1cc2c(cc1CNC(=O)C(C)n1ccnc1C(C)C)CCC2 (stereo unspecified)	26.5
NC(=O)CN(C(=O)Cc1cccc(C(F)(F)F)c1)C1CCCC1	-23.1
Cc1cccc(CNc2cc(C3CCCNC3)ccn2)n1 (stereo unspecified)	50.45
Cc1cc(C(=O)N2C[C@H]3CCC[C@@]3(CO)C2)c2ccc(F)cc2n1	58.6
Cc1cc(Br)ccc1C(=O)Nc1c(C(N)=O)n[nH]c1C	3.87
Cc1nn(CCN2CCSCC2)cc1CNCc1ccccn1	23.5
CCc1cnc(NCCS(=O)(=O)CC(C)C)nc1	53.7
O=C(NCC(Cc1cccc(F)c1)N1CCCC1=O)c1ccc[nH]c1=O (stereo unspecified)	3.88
Cc1ccc(CN2C[C@@H]3COC[C@H](NS(C)(=O)=O)[C@@H]3C2)o1	6.38

Compound	INHIBITION [%]
Cn1cc(Br)c(=O)c(NS(=O)(=O)c2ccccc2F)c1	-1.38
O=C1Nc2ccccc2/C1=C1\CCCCCN1	-2.09
Cc1nn(C)c2nc(NCCN3CCCC(C(N)=O)C3)sc12 (stereo unspecified)	20
Cn1ncc2c(N3CCCC(C)(O)C3)nc(-c3cccnc3)nc21 (stereo unspecified)	23.5
CO[C@H]1CCN(C(=O)c2ccc3oc(C)cc3c2)C[C@@]12CCCO2	45.6
Cc1cnn(CC2CCCN2Cc2nc3ccccc3c(=O)[nH]2)c1 (stereo unspecified)	26.4
CCCn1nc2c(cc1=O)CN(C(C)C(=O)Nc1nccs1)CC2 (stereo unspecified)	29.4
Cc1cc(NCc2ccc(S(N)(=O)=O)cc2)nc(C)n1	41.5
Cc1c(CN2CC[C@@H](N3CCC(O)CC3)[C@H](O)C2)[nH]c2ccc(Cl)cc12	36.2
Fc1ccc(CN2C[C@@H](OCc3ccccn3)[C@H]3COC[C@H]32)cc1	43.9
CC(=O)NCCNC(=O)c1cnc(-c2ccc(C)cc2C)s1	-74.9
Cc1cncc(Oc2ccc(CO)cc2)n1	44.3
O=C(O)c1nnn(-c2ccccc2F)c1-c1ccncc1	50.7
CN(C)CCNCCC(Cc1ccccc1)C1CCOC(C)(C)C1 (stereo unspecified)	23.1
Fc1ccc(CN2CCC(c3n[nH]c4nccnc34)CC2)cc1F	35.3
Cc1ccc(CN2CC[C@H]3C[C@H](C(=O)N(C)C)O[C@H]3C2)cc1	25.5
CC(C)NC(=O)Nc1ccc(CS(=O)(=O)C(C)(C)C)cc1	-8.69
CCNC(=O)COc1ccc(C(=O)NC(C)CCc2ccco2)cc1 (stereo unspecified)	20.6
CN(C)c1cc(C(=O)N2CCCCC2)ccn1	2.7
CCN(Cc1ccncc1)Cc1cn(-c2ccccc2)nn1	5.33
CCN(CCO)Cc1ccc(Br)c2cccnc12	7.07
CN(CC(=O)Nc1cc(-c2cc(Cl)cc(Cl)c2)[nH]n1)S(C)(=O)=O	-51.9

Compound	INHIBITION [%]
CN(Cc1nc2ccsc2c(=O)[nH]1)CC1CCCCC1	-21.8
CCc1oc(C(=O)NC(C)Cc2cnccn2)cc1CN1CCCC1 (stereo unspecified)	30
COCC(=O)N1CCC2(C1)c1ccccc1S(=O)(=O)N2C (stereo unspecified)	65.3
CN1CCN(c2cnn(CCn3cccn3)c(=O)c2)CC1	57.3
CC(NC(=O)Nc1nccs1)c1cccnc1 (stereo unspecified)	54.8
CC(=O)N1CCN(C(=O)NC(C)C)CC2(CNC(=O)C2)C1 (stereo unspecified)	-2.17
CCC(CO)NCc1ccc(-c2ccc(Br)cc2)o1 (stereo unspecified)	-11.6
CC(C)c1nc(C2CCCN2C(=O)c2cc(Cl)c[nH]2)no1 (stereo unspecified)	6.09
CC(C)(C)OC(=O)N1CCN(C(=O)CCn2cccn2)CC1	38.05
CCC(=O)N1CCCN(c2cncc(-n3nc(C)cc3C)n2)CC1	13.2
N#CCCn1nc(C(F)(F)F)c2c1CCCC2	42.6
O=C(CCc1cscn1)N1CCCC(n2cncn2)C1 (stereo unspecified)	31.8
O=C([C@H]1CC[C@@H]2[C@@H](CCN2Cc2ccsc2)O1)N1CCOCC1	-45.5
O=C(Nc1cccc(CN2CCOC2=O)c1)N1CCOCC1	5.14
O=S1(=O)C[C@@H]2[C@H](C1)N(Cc1cc(F)cc(F)c1)CCN2CCO	33.7
CCN(CC)Cc1ccc(C(=O)N2CCCC2Cn2cc(C)cn2)o1 (stereo unspecified)	-4.3
CC(=O)OC1CN(c2nc3c(Cl)cccc3s2)C1	-56.7
CCS(=O)(=O)CC(=O)NC(c1ccccc1)C1CCCCC1 (stereo unspecified)	-5.53
CCOC(=O)c1cnn(C2CCN(C(=O)CC3C=CCC3)CC2)c1N (stereo unspecified)	29.8
Cc1ccc2c(c1)C1(CCNCC1)CC2NCCO (stereo unspecified)	55.7
Cc1n[nH]c(C)c1C1COCCN1C(=O)Cc1ccccc1F (stereo unspecified)	83.4
CCC(C)N(Cc1cccnc1)C(=O)c1ccc(NS(=O)(=O)CC)cc1 (stereo unspecified)	18.8

Compound	INHIBITION [%]
O=C(NCCCn1ccnc1)C1COCC(=O)N1Cc1ccccc1 (stereo unspecified)	38.3
Cc1ccc(CN(CCCN2CCOCC2)Cc2[nH]cnc2C)o1	-18.9
CCN1C(=O)CCC12CCCN(CCc1ccccc1)C2 (stereo unspecified)	0.112
COCCN(Cc1ccccc1C)c1nc(C)nc2oc(C)nc12	74
CSCC[C@@H](CO)NC(=O)c1ccc2nc(NS(C)(=O)=O)sc2c1	46.7
C[C@H]1CN(Cc2cnn(C)c2)C[C@@]12CCN(Cc1cccnc1)C2=O	48.2
COc1ccc(CN2CC(O)CN(C(=O)OCC(C)(C)C)CC2=O)cc1 (stereo unspecified)	-15.6
CC(C)n1nc(CNc2ncccn2)c2c1CN(C1CCOCC1)CC2	-18.2
c1ncn(Cc2cn3c(n2)CN(CC2CCCCC2)CC3)n1	-10.3
Cn1ncc(NCc2cccc(F)c2)c(Cl)c1=O	-5.25
O=C(C1CC1)N1CCC(c2nc(O)c3c(n2)CCN(C2CCCC2)C3)C1 (stereo unspecified)	22.7
CCc1nc(C)c(C(=O)N2C[C@@H]3CC[C@H]2CN(S(=O)(=O)N(C)C)C3)s1	40.7
Cc1noc2nc(C3CCN(CC4CCCCC4)CC3)cc(C(F)F)c12	59
CCS(=O)(=O)N1CCC2(COCc3cnc(N4CCOCC4)nc32)C1 (stereo unspecified)	-50.9
Cc1ccc(NC2CCN(C(=O)c3c(C)oc(C)c3C)CC2)nn1	9.365
C1=C(CNC2CCc3ncnn3C2)COc2ccccc21 (stereo unspecified)	61.6
CCn1cc(Br)c(C(=O)NCc2ccccc2)n1	17
CNS(=O)(=O)c1cccc(C(C)NCc2ccc(C)o2)c1 (stereo unspecified)	35.4
